This is a sample that favours compounds with a hit; in the whole collection about 2.4% have one here.
Pol eta inh-1 – DNA polymerase eta (human) inhibition. Q9Y253. AID 588591. Potency, µM (doses to about 114 µM), inactives show at the highest dose activity change, negative = inhibition, usual class: inhibitors. recombinant Pol eta, fluorescent DNA replication assay. 390,000 compounds, 1.2% hits; also: % is scaled to controls: 0 for no effect and ±100 for the full control effect
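Fluorescent replication assay: 50 nM final substrate added after a 15 min room-temperature compound preincubation with 10 nM enzyme. Signal taken at 0 min and again at 10 min.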
Pol iota inh – inhibitors of human DNA polymerase iota. Q9UNA4. Pol iota fluorescent replication assay, 10 min. Potency, µM (top dose mostly 115 µM), without a hit: at the top dose activity, negative = inhibition, hits mostly inhibitors. 390,000 compounds, 1% hits. AID 588590
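Pol iota at 10 nM preincubated 15 min with compounds at room temperature; reaction started with fluorescent substrate, 50 nM final. Fluorescence read kinetically at 0 and 10 min; buffer-only wells as negative control.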
WRN helicase inh-1 – blocks human WRN helicase. WRN helicase unwinding, fluorescent forked duplex, kinetic. 360,000 compounds, 0.46% hits. Q14191. Potency, µM (titrated, usually from 114 µM), for the others: at the top dose activity change, negative = inhibition, actives largely listed as inhibitors; also: % is scaled to controls: 0 for no effect and ±100 for the full control effect; nearly all actives have a fitted effect of over 55% in size
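Enzyme (20 nM final) and test compound sit together 15 min at room temperature before substrate addition. Substrate is a single-forked duplex oligonucleotide (100 nM) labelled with fluorophore and quencher, with 2 mM ATP; helicase unwinding raises red fluorescence, read kinetically.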
FEN1 inh-1 – human FEN1 inhibition. Potency, µM (doses to about 114 µM), inactives show at the highest dose activity change, negative = inhibition, most hits filed as inhibitors. 390,000 compounds, 0.35% hits. AID 588795. Recombinant FEN1 flap cleavage, fluorescence, 15 min; also: % is scaled to controls: 0 for no effect and ±100 for the full control effect; nearly all actives have a fitted effect of over 65% in size
Target sequence (P39748 whole entry, looked up): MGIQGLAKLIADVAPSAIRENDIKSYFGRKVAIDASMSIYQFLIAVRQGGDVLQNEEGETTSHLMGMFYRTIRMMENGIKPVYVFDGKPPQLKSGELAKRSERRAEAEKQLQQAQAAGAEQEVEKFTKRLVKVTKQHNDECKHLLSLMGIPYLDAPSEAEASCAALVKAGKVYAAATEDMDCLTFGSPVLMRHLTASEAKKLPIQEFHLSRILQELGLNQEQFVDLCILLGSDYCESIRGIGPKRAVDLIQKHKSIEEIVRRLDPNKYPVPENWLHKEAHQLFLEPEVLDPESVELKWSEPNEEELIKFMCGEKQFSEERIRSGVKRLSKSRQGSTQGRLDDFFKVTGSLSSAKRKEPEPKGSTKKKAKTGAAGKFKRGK
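Recombinant FEN1 (10 nM) was preincubated with pin-transferred compounds for 15 min at room temperature, then flap DNA substrate (50 nM final) was added. Plates were read at 0 and 15 min, and normalized concentration–response data were fitted to a four-parameter Hill equation.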
POLB inh – DNA polymerase beta (human) inhibition | Potency, µM (series often up to 114 µM), for the others: at the top dose activity change, negative = inhibition, hits mostly inhibitors | P06746 | 340,000 compounds, 1.3% hits | Pol beta primer extension/strand displacement, fluorescence kinetic; also: % is scaled to controls: 0 for no effect and ±100 for the full control effect
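Human Pol beta at 10 nM; strand-displacement substrate 50 nM final. Compound exposure 15 min at room temperature before start, reaction 10 min at room temperature.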
Pol kappa inh-1 – inhibitors of human DNA polymerase kappa; Potency, µM (titrated, usually from 107 µM), for the others: top-dose activity, negative = inhibition, hits mostly inhibitors; 400,000 compounds, 0.53% hits; Q9UBT6; purified Pol kappa, fluorescent DNA synthesis assay, 10 min; also: % is scaled to controls: 0 for no effect and ±100 for the full control effect
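Fluorescent qHTS in 1536-well format: enzyme (10 nM) and compound sat 15 min at room temperature before 50 nM substrate (final) was added. Signal taken at 0 and 10 min; no-enzyme buffer wells were negative controls.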
TbPGK inh – blocks T. brucei phosphoglycerate kinase | shares compounds with Pol kappa inh-1 | TbPGK coupled GAPDH assay, Kinase-Glo luminescence | Potency, µM (titrated, usually from 57.5 µM), for inactives: at the top dose activity change, negative = inhibition, usual class: inhibitors | 500 compounds, 79% hits | AID 686980; also: % is scaled to controls: 0 for no effect and ±100 for the full control effect; nearly all actives have a fitted effect of over 65% in size
POLI cherry-pick – Inhibitors of human DNA polymerase iota, confirmation | shares compounds with Pol kappa inh-1 | 1,500 compounds, 77% hits | Potency, µM, most hits filed as inhibitors | Pol iota primer extension, TAMRA/BHQ fluorescence
Pol kappa inh-2 – confirmation of human DNA polymerase kappa inhibitors; Potency, µM, most hits filed as inhibitors; purified Pol-kappa, fluorescent strand-displacement substrate; shares compounds with Pol eta inh-1; 920 compounds, 76% hits
Pol eta inh-2 – confirmation of human DNA polymerase eta inhibitors | shares compounds with Pol eta inh-1 | Potency, µM, most hits filed as inhibitors | AID 720502 | 2,600 compounds, 64% hits | Pol eta primer extension, TAMRA/BHQ fluorescence, 10 min
FEN1 inh-2 – confirmation of human FEN1 inhibitors | shares compounds with FEN1 inh-1 | FEN1 flap cleavage, TAMRA/BHQ2 fluorogenic DNA substrate | Potency, µM, actives largely listed as inhibitors | 880 compounds, 79% hits; also: nearly all actives have a fitted effect of over 60% in size
WRN helicase inh-2 – WRN helicase inhibition, cherry-pick retest; shares compounds with WRN helicase inh-1; WRN helicase DNA unwinding, fluorescence kinetic; Potency, µM (doses to about 57.1 µM), inactives show top-dose activity, negative = inhibition, actives largely listed as inhibitors; 610 compounds, 63% hits; AID 720497; also: nearly all actives have a fitted effect of over 65% in size
TO displacement – binds DNA, flagged in WRN inhibitor counterscreen; shares compounds with WRN helicase inh-1; thiazole orange DNA binding displacement, fluorescence; Potency, µM (top dose mostly 57.1 µM), without a hit: at the top dose activity change, negative = inhibition, hits mostly inhibitors; 610 compounds, 10% hits;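 also: drop in dye fluorescence marks compound binding to DNA; % is scaled to controls: 0 for no effect and ±100 for the full control effect; nearly all actives have a fitted effect of over 60% in size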
BLM counter – BLM helicase inhibition, WRN selectivity check; shares compounds with WRN helicase inh-1; Recombinant BLM helicase DNA unwinding, red fluorescence; Potency, µM (doses to about 57.1 µM), inactives show at the top dose activity change, negative = inhibition, actives largely listed as inhibitors; 610 compounds, 60% hits; AID 720503; also: nearly all actives have a fitted effect of over 60% in size
Active calls of the source: *; [ ] = dose if it differs, or a comment. Calls follow the shape of the dose curve; as a rule, active = well fitted curve in the direction sought with a large enough effect; inconclusive = small, poorly fitted or top-dose-only effect, or another doubt; inactive = no such curve, though single readings can be large; an effect the other way counts as inactive or inconclusive. Potency is read from the fitted curve at half-maximal effect.

What do the screens show for `CNCCCCCCCCSc1nc(C(C)C)ccc1C(=O)c1cccs1`?
Pol kappa inh-1: -10%[19.4 µM]

How did CN(C)c1ccc(N=Nc2ccc(C(=O)O)cc2)cc1 do in these assays?
Pol eta inh-1: 3.5µM*; Pol iota inh: 11µM*; WRN helicase inh-1: inconclusive; FEN1 inh-1: inconclusive; POLB inh: 10µM*; Pol kappa inh-1: 32µM*; POLI cherry-pick: 21*; Pol eta inh-2: 4.3*; FEN1 inh-2: 38*

Results for Cc1ccc(C)n1-c1cccc(-c2nn[nH]n2)c1 ?
Pol eta inh-2: inconclusive

What do the screens show for `O=C(O)c1ccc2nc(-c3ccco3)c(-c3ccco3)nc2c1`?
Pol eta inh-1: 3.5µM*; Pol iota inh: inconclusive; WRN helicase inh-1: inconclusive; FEN1 inh-1: 35µM*; POLB inh: 3.5µM*; Pol kappa inh-1: 22µM*; POLI cherry-pick: 4.7*; Pol eta inh-2: 3.8*; FEN1 inh-2: 15*; WRN helicase inh-2: 4.3µM*; TO displacement: 3.8µM*; BLM counter: 12µM*

What do the screens show for `Cn1cccc1C(=O)N1CCC2(CC1)CCN(c1cccc(-c3ccccc3)c1)CC2`?
Pol kappa inh-1: -10%[60.1 µM]

What do the screens show for `O=C(O)c1cc(O)c2c(c1)[C@@H]([C@H]1c3cc(C(=O)O)cc(O)c3C(=O)c3c(O[C@@H]4O[C@H](CO)[C@@H](O)[C@H](O)[C@H]4O)cccc31)c1cccc(OC3O[C@H](CO)[C@@H](O)[C@H](O)[C@H]3O)c1C2=O` (stereo partly drawn)?
Pol eta inh-1: -100%; Pol iota inh: -107%; WRN helicase inh-1: 1.1µM*; FEN1 inh-1: inconclusive; Pol kappa inh-1: -97%; TbPGK inh: 2.6µM*; POLI cherry-pick: 3*; Pol kappa inh-2: 2.7*; Pol eta inh-2: 6*; FEN1 inh-2: 30*

What do the screens show for `COc1ccccc1/C=C/C=C1N=C(/C=C/c2ccc(Cl)cc2)OC/1=O`?
Pol eta inh-1: -24%; Pol iota inh: 11%; WRN helicase inh-1: -9%; FEN1 inh-1: 1%; POLB inh: inconclusive; Pol kappa inh-1: -15%

Results for NC(N)=N/N=C/c1ccccc1 ?
Pol eta inh-1: -9%; Pol iota inh: -19%; WRN helicase inh-1: -12%; FEN1 inh-1: -7%; POLB inh: 8%; Pol kappa inh-1: -6%

Results for O=C(COc1ccccc1C(=O)Nc1ccccc1)Nc1ccc(Br)cc1 ?
Pol iota inh: -21%; FEN1 inh-1: -12%; Pol kappa inh-1: -1%

What do the screens show for `CC1=NN(c2ccccc2)C(=O)/C1=C\c1c(C)[nH]n(-c2ccccc2)c1=O`?
Pol eta inh-1: -11%; Pol iota inh: 6%; WRN helicase inh-1: -16%; FEN1 inh-1: -6%; POLB inh: 4%; Pol kappa inh-1: -7%

What do the screens show for `Nc1cccc2cccnc12`?
Pol iota inh: inconclusive; FEN1 inh-1: 2%; Pol kappa inh-1: -17%

What do the screens show for `COc1ccc(S(=O)(=O)Nc2cc(Sc3ncn[nH]3)c(O)c3ccccc23)cc1`?
Pol iota inh: 5µM*; WRN helicase inh-1: 9.5µM*; FEN1 inh-1: 6.3µM*; POLB inh: 22µM*; Pol kappa inh-1: inconclusive; POLI cherry-pick: 42*; Pol eta inh-2: inconclusive; FEN1 inh-2: inconclusive; WRN helicase inh-2: 24µM*; TO displacement: -14%; BLM counter: inconclusive

What do the screens show for `O=C1c2cccc(NCCCNCCO)c2C(=O)c2cccc(NCCCNCCO)c21`?
Pol eta inh-1: 4.5µM*; Pol iota inh: 45µM*; WRN helicase inh-1: 10µM*; FEN1 inh-1: 3.5µM*; Pol kappa inh-1: 32µM*; POLI cherry-pick: 19*; Pol kappa inh-2: 17*; Pol eta inh-2: 38*; FEN1 inh-2: 4.3*; WRN helicase inh-2: 1.1µM*; TO displacement: 0.86µM*; BLM counter: 1.7µM*

How did COc1ccc(C)cc1NC(=O)c1ccc2c(SCC(=O)O)c3c(nc2c1)CCCC3 do in these assays?
Pol eta inh-1: 12%; Pol iota inh: -15%; WRN helicase inh-1: -9%; FEN1 inh-1: -16%; POLB inh: -9%; Pol kappa inh-1: -7%

How did Cc1ccc(CNC(=O)CSc2c(C(C)C)cnc3c2c(=O)n(C)c(=O)n3C)cc1 do in these assays?
Pol eta inh-1: -13%; Pol iota inh: 13%; FEN1 inh-1: -7%; POLB inh: 13%; Pol kappa inh-1: -4%[60.1 µM]

Screens (PubChem BioAssay)
